Experimental findings from PubChem BioAssay are described below.

Calls of active or inactive are those of the source. Unless noted, no rule for the calls is given here.

The nature of assay [1]: compounds binding Alexa647 anti-His antibody – biochemical, small-molecule microarray, 635 nm fluorescence, artefact control for SMM control protein annotation, primary screen (AID 1128).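 Also: score merges feature fluorescence with signal-to-noise for each printed compound spot.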 The conditions noted are these: higher = more signal.
The test system of assay [2] is Human papillomavirus type 1a E7 protein (residues 1-88). As to the kind of experiment: HPV1a E7 small-molecule binders, primary screen, biochemical, small-molecule microarray, residues 1-88, 635 nm (AID 1129). The conditions noted are these: small-molecule microarray binding, fluorescence 635 nm; higher = more signal.
Assay [3] deals with Focal adhesion kinase 1 (Homo sapiens) (UniProt Q05397). As to the kind of experiment: PTK2 protein binding on printed compound slides – biochemical, small-molecule microarray, 635/667 nm fluorescence, BSA, DTT, primary screen (AID 1130).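 Also: composite of spot emission at 667 nm and signal to noise over triplicate slides.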 The settings on record: 635 nm fluorescence, higher = more signal.
Chain of Focal adhesion kinase 1 (Homo sapiens) (Q05397 whole entry, looked up): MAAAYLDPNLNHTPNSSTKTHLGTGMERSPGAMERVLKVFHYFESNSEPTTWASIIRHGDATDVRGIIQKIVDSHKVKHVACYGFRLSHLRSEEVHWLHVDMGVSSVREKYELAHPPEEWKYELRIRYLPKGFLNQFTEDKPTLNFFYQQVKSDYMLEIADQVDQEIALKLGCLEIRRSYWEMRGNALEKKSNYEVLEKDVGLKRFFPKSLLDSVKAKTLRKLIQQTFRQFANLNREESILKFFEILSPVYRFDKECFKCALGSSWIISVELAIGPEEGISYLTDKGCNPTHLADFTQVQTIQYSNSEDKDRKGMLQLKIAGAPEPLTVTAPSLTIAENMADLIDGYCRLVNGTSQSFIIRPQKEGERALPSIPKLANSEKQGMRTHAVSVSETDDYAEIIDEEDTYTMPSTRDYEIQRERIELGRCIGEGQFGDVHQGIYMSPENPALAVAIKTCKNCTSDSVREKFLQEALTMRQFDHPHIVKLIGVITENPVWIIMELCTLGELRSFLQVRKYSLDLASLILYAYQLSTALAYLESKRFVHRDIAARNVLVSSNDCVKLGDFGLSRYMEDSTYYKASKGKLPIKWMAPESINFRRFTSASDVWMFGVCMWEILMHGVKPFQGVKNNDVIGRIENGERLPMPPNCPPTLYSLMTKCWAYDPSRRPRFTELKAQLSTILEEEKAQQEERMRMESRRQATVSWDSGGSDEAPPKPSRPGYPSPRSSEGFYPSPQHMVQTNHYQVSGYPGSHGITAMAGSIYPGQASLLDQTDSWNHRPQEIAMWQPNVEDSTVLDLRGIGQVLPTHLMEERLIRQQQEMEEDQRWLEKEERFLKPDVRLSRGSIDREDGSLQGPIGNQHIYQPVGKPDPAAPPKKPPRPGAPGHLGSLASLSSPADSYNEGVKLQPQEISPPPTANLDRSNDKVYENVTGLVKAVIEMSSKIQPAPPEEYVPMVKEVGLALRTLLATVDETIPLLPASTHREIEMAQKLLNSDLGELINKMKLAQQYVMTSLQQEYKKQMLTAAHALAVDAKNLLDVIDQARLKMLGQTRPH
Assay [4] relates to Fibrinogen (Alexa647-labelled). As to the kind of experiment: Alexa647-fibrinogen binding to printed small molecules – biochemical, small-molecule microarray, 635/667 nm fluorescence, artefact control for SMM control-protein annotation, profiling panel (AID 1131).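 Also: z-score merges 667 nm fluorescence with per-spot signal-to-noise over triplicate slides.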 The conditions noted are these: fibrinogen-A647 binding fluorescence, higher = more signal.
In assay [5] the target is Follistatin (Homo sapiens) (UniProt P19883). As to the kind of experiment: FST protein binding to printed compounds – biochemical, small-molecule microarray, 635/667 nm fluorescence, primary screen (AID 1132). The conditions noted are these: 635 nm fluorescence, higher = more signal.
Chain of Follistatin (Homo sapiens) (P19883 whole entry, looked up): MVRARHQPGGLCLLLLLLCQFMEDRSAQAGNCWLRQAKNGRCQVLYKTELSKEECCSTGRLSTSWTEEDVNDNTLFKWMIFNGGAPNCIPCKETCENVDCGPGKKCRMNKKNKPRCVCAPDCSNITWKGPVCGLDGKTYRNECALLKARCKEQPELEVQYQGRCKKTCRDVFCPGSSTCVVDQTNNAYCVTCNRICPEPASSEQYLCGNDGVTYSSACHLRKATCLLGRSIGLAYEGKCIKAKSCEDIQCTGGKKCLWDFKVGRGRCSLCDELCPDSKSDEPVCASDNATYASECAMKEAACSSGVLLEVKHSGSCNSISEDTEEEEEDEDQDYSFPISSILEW
For assay [6], the target named is Fibroblast growth factor 2 (Homo sapiens) (UniProt P09038). Put plainly: basic fibroblast growth factor binding to printed compounds – biochemical, small-molecule microarray, 635/667 nm fluorescence, primary screen (AID 1133). The conditions noted are these: FGF2, fluorescence 635/667, higher = more signal.
Chain of Fibroblast growth factor 2 (Homo sapiens) (P09038 whole entry, looked up): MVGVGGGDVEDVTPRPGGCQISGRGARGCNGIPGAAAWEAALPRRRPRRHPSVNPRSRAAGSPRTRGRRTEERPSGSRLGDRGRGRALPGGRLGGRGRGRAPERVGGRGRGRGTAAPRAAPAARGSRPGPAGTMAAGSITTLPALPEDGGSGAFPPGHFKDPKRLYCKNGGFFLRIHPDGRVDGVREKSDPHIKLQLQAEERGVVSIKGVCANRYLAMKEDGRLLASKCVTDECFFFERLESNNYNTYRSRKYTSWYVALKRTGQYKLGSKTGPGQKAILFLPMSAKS
A short description of assay [7]: JC-1 mitochondrial potential readout, lung cancer cells – cell-based, A549, JC-1 fluorescence, basal, 24 h, 100 nL, profiling panel (AID 1138).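 Also: A549 lung adenocarcinoma cells under basal conditions with no added stimulus; test concentration not given here.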 The conditions noted are these: higher = more signal.
In another assay the test system is Lefty1. Put plainly: Lefty1 protein binding to printed compounds – biochemical, small-molecule microarray, 635/667 nm fluorescence, primary screen (AID 1139). The conditions noted are these: fluorescence 635/667, higher = more signal.
In assay [8] the test system is wheat germ agglutinin (Triticum aestivum), Alexa647-labelled. As to the kind of experiment: Alexa647-WGA lectin binding to printed small molecules – biochemical, small-molecule microarray, 635/667 nm fluorescence, artefact control for SMM control-protein annotation, profiling panel (AID 1140).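 Also: score merges 667 nm feature emission with signal to noise over triplicate slides.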 The conditions noted are these: WGA-A647 binding, 635 nm fluorescence, higher = more signal.

Assay [9] addresses Luciferin 4-monooxygenase (Photinus pyralis) (UniProt P08659). Put plainly: inhibition of purified Photinus pyralis luciferase – biochemical, luminescence, purified enzyme, 2006 set, primary screen (AID 1141).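 Also: cell-free assay with purified firefly luciferase at 100 ng per well in PBS; test concentration not given here.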 The settings on record: purified firefly luciferase, SteadyGlo luminescence, 30 min; higher = more signal, called active from +8 up or from −8 down.
In assay [10] the test system is Wnt5a (protein binding on small-molecule microarray). As to the kind of experiment: small molecules binding Wnt5a protein – biophysical, small-molecule microarray, 635/667 nm fluorescence, primary screen (AID 1142).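 Also: fluorescence read at 667 nm with signal to noise per printed feature.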 The settings on record: 635 nm fluorescence, higher = more signal.
Assay [11] is described as follows: ATP-based viability of Huh7 replicon cells – cell-based, CellTiter-Glo luminescence, basal, 48 h, cytotoxicity control for HCV replication inhibitor project, primary screen (AID 1143).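 Also: Huh7 hepatoma cells carrying a hepatitis C replication reporter with no stimulus; test concentration not given here.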 The conditions noted are these: higher = more signal, called active from +8 up or from −8 down.
Assay [12] can be described thus: Pseudomonas biofilm growth suppression – PAO1 strain, BacTiter-Glo luminescence, LB-PBS, primary screen (AID 1144). The conditions noted are these: P. aeruginosa PAO1 biofilm, 12 h, higher = more signal.
Assay [13] can be described thus: basal CRE-LacZ reporter activity in PC12 – cell-based, unstimulated, primary screen (AID 1145). The conditions noted are these: no forskolin, luminescence, 4.5 h, higher = more signal, called active from +8 up or from −8 down.
The nature of assay [14]: forskolin-driven CRE-LacZ activity in PC12 – cell-based, CRE-LacZ reporter, forskolin-stimulated, primary screen (AID 1146).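 Also: PC12 cells with 6xCRE LacZ reporter stimulated by forskolin 10 µM; beta-galactosidase reporter signal reflecting CREB driven transcription.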 The conditions noted are these: luminescence, 4.5 h, higher = more signal, called active from +8 up or from −8 down.
Assay [15] concerns the target Streptavidin (Streptomyces avidinii) (UniProt P22629). Put plainly: compounds binding control protein streptavidin – biophysical, small-molecule microarray, 635/667 nm fluorescence, artefact control for SMM compound annotation, primary screen (AID 1147).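 Also: signal reflects streptavidin binding to arrayed compounds as a control protein.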 The settings on record: higher = more signal.
The nature of assay [16]: probe aInhba binding on compound microarray – biochemical, small-molecule microarray, 635/667 nm fluorescence, primary screen (AID 1148).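 Also: score merges 667nm spot fluorescence with signal-to-noise for antibody binding to printed compounds.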 The settings on record: higher = more signal.
Assay [17] addresses Torsin-1A (Homo sapiens) (UniProt O14656). As to the kind of experiment: TOR1A wild-type binding on microarray – cell lysate, small-molecule microarray, lysate, 635/667 nm, primary screen (AID 1149). The settings on record: COS7 hTOR1A-WT lysate, 635 nm fluorescence, higher = more signal.
For assay [18] the target is unchanged. As to the kind of experiment: torsin A mutant lysate binding on microarrays – cell lysate, small-molecule microarray, COS7 lysate, 635/667 nm fluorescence, primary screen (AID 1150).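 Also: score pools 667 nm emission and signal to noise measuring lysate protein binding.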 The settings on record: COS7 hTOR1A mutant lysate, 635 nm fluorescence, higher = more signal.
Assay [19] relates to Sonic hedgehog protein (Shh). As to the kind of experiment: Sonic hedgehog microarray binding compounds – biochemical, small-molecule microarray, 635/667 nm fluorescence, primary screen (AID 1151).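 Also: Shh protein binding to compounds spotted on small-molecule microarray slides; score combines spot fluorescence intensity with signal-to-noise across triplicate slides.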 The conditions noted are these: 635 nm fluorescence, higher = more signal.

Chain of Luciferin 4-monooxygenase (Photinus pyralis) (P08659 whole entry, looked up): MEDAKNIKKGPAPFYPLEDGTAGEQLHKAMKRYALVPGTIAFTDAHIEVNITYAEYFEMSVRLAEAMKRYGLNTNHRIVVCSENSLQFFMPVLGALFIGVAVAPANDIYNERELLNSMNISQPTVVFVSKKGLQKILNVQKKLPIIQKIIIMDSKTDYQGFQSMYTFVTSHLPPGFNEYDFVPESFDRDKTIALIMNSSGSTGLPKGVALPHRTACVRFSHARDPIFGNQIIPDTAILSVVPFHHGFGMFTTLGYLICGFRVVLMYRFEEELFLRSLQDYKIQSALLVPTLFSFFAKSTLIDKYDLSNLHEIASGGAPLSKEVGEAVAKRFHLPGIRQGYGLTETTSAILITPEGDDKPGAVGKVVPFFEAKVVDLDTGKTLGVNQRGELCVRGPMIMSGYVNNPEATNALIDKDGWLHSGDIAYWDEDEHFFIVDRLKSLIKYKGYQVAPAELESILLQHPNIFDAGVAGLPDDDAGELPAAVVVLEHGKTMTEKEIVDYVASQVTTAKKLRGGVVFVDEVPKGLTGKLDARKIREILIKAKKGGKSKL
Chain of Streptavidin (Streptomyces avidinii) (P22629 whole entry, looked up): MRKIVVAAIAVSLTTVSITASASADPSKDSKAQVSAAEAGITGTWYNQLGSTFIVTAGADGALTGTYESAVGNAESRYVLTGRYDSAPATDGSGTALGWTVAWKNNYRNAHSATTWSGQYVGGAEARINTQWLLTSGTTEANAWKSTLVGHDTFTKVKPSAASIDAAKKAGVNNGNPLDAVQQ
Chain of Torsin-1A (Homo sapiens) (O14656 whole entry, looked up): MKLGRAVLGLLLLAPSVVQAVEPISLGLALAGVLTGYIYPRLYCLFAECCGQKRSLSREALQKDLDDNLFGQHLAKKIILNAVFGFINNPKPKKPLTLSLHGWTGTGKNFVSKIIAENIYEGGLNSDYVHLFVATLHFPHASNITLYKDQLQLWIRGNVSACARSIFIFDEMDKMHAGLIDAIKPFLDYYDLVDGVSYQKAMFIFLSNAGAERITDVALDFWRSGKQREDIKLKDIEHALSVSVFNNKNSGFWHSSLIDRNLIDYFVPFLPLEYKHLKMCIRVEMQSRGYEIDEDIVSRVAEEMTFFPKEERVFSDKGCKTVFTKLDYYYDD

`CCOC(=O)C[C@H]1[C@H](OC(=O)c2ccccc2-c2ccccc2)[C@@H](NC(=O)CC(C)C)c2cc(OCCCO)ccc2N1C(=O)Cc1ccc(OC)cc1`: the composite z-score in assay [1] was -0.272; in assay [2], 0.149; in assay [3] it was -0.0432; in assay [4], 0.522; in assay [5] it was -0.247; in assay [6] it was 0.268. Besides, the composite z-score is 0.108 with Lefty1; 0.288 in assay [8]; -0.0051 in assay [10]; 0.0802 in [15]; -0.179 in assay [16]; 0.0776 with Torsin-1A (Homo sapiens) [17]. Also, the composite z-score with Torsin-1A (Homo sapiens) [18] came out at 0.199; in [19], 0.222. Moreover, the z-score is 1.15 in assay [7]; -0.0339 (inactive) in assay [9]; -0.386 (inactive) in assay [11]; 0.393 (inactive) in assay [12]; 6.91 (inactive) in assay [13]; 0.0967 (inactive) in assay [14].

As for `CC(=O)NCCCC[C@@H]1NC(=O)[C@@H]2C[C@H](C(=O)NCCCCCNC(=O)CS)[C@H](c3cccc(OCCO)c3)N2C1=O`, the composite z-score in assay [1] is 2; in [2], -0.516; in assay [3], -0.612; in assay [4], -1.07; in [5], 1.32; in assay [6] it was 0.94. In addition, the composite z-score in the assay on Lefty1 was 1.1; in [8], 0.0847; in assay [10], -0.149; in [15], -0.526; in assay [16], -0.101; with Torsin-1A (Homo sapiens) [17], 0.653. Besides, the composite z-score in the assay with Torsin-1A (Homo sapiens) [18] came to 0.541; in assay [19], 1.62. For the same molecule, the z-score is -0.763 in [7]; -0.125 (inactive) in assay [9]; -1.12 (inactive) in [11]; -0.617 (inactive) in [12]; -1.48 (inactive) in assay [13]; -1.4 (inactive) in [14].

With `COC(=O)C[C@H]1O[C@]2(C(=O)N(C)c3ccccc32)[C@@H](C)[C@@H]1[Si](C)(C)F`, the composite z-score in [1] stood at 0.0783; in assay [2], 0.608; in assay [3], 0.26; in assay [4], 0.209; in assay [5], 1.18; in assay [6], 2.03. Besides, the composite z-score in the assay on Lefty1 is 1.33; in [8], -0.0572; in assay [10], 0.56; in assay [15], 0.454; in [16], 0.0301; in the assay with Torsin-1A (Homo sapiens) [17], 0.142. Further, the composite z-score was 0.164 with Torsin-1A (Homo sapiens) [18] and 1.79 in assay [19]. The z-score in assay [7] was 0.435; in assay [9], -1.82 (inactive); in [11], -1.18 (inactive); in [12] it was -0.852 (inactive); in assay [13], 1.03 (inactive); in [14], -0.383 (inactive).

On to `COc1ccccc1CN1C(=O)c2ccccc2[C@@]2(Cc3ccccc3N(CC(C)C)C2=O)[C@@H]1c1ccc(CO)cc1`, for which the composite z-score in [1] is -0.259; in assay [2], -0.827; in [3] it was -0.362; in [4] it was -0.705; in assay [5] it was -0.114; in assay [6], -0.556. For the same molecule, the composite z-score is -0.0355 with Lefty1; -0.219 in assay [8]; -0.37 in [10]; -0.551 in [15]; 0.027 in assay [16]; -0.913 with Torsin-1A (Homo sapiens) [17]. In addition, the composite z-score with Torsin-1A (Homo sapiens) [18] was -0.0676; in assay [19], -0.452. The z-score in assay [7] is 0.379; in assay [9], -0.35 (inactive); in [11] it was 0.332 (inactive); in [12], 0.8 (inactive); in assay [13] it was -0.412 (inactive); in assay [14], 0.462 (inactive).

On to `C=CCN1C(=O)[C@]2(O[C@H](CCn3cc([C@H](O)c4ccccc4)nn3)[C@@H]([Si](C)(C)c3ccc(OC)cc3)[C@@H]2C)c2ccccc21`, for which the composite z-score in assay [1] was -0.435; in assay [2] it was -0.723; in [3], -0.458; in assay [4] it was -1.07; in [5], -0.696; in assay [6] it was -0.403. For the same molecule, the composite z-score with Lefty1 was -0.581; in assay [8], 0.417; in assay [10], -0.336; in assay [15] it was -0.957; in [16] it was -0.203; in the assay with Torsin-1A (Homo sapiens) [17], -0.704. The composite z-score is -0.73 with Torsin-1A (Homo sapiens) [18] and 0.238 in assay [19]. Besides, the z-score in [7] was -0.156; in assay [9], 0.184 (inactive); in assay [11] it was -3.87 (inactive); in assay [12], -0.151 (inactive); in assay [13], 2.23 (inactive); in assay [14] it was -0.979 (inactive).
